Bioassay records (PubChem BioAssay)
D1 antag: Antagonist of Human D 1 Dopamine Receptor: qHTS. D(1A) dopamine receptor (Homo sapiens), P21728. AID 504652, 2011. actives 3.2% (n = 360,000). activity change, negative = inhibition, % at 10 µM. HEK293 TREx D1 cells, calcium flux, dopamine EC80; active compounds read low; in the data active = activity change below about -30%
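Tetracycline-induced HEK293 T-REx cells with force-coupled D1 receptor were loaded with a no-wash calcium dye. Compound was added after a 10 s baseline and read kinetically for 180 s; EC80 dopamine was then added and calcium flux followed another 180 s.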
TRHR ag: qHTS for Small Molecule Agonists and Allosteric Enhancers of Human TRH Receptor: Primary Screen for Agonists. actives 0.18% (n = 360,000). activation, % at 2 µM. TRHR cells, calcium flux fluo-8, FDSS agonist mode. Thyrotropin-releasing hormone receptor (Homo sapiens), P34981
Target sequence (P34981 whole entry, looked up): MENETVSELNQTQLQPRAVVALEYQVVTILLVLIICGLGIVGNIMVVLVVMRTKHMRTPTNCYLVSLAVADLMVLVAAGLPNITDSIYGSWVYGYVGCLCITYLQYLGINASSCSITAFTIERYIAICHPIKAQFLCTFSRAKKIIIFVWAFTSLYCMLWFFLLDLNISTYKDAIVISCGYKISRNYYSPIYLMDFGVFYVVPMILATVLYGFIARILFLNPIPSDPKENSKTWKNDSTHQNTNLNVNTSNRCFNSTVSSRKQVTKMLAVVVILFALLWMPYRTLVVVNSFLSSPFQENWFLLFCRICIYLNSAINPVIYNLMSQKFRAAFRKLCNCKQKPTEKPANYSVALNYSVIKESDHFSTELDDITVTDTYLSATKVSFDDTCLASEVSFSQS
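Steps: seed TRHR cells overnight; add fluo-8 no-wash Ca dye, RT 30 min–1.5 h; record 10 s baseline; pin-transfer compounds; monitor fluorescence 1 cycle/s for the agonist window. Calcium increases flag candidate agonists.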
D1 potentiator: Potentiators of Human D1 Dopamine Receptor: qHTS | HEK293 TREx D1 cells, calcium flux, dopamine EC20 potentiation | potentiation, % at 10 µM | actives 0.036% (n = 360,000) | AID 504651, 2011; in the data active = potentiation above about 30%
D1 ag: Allosteric Agonists of the Human D1 Dopamine Receptor: qHTS; D(1A) dopamine receptor (Homo sapiens), P21728; HEK293 T-REx D1 cells, calcium flux, agonist mode; activation, % at 2 µM; actives 1% (n = 360,000); AID 504660, 2011
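Tetracycline-induced HEK293 TREx D1 cells, force-coupled to calcium signalling, were dye-loaded with a no-wash calcium kit. Compound was pin-added after a 10 s baseline. Fluorescence was read kinetically at 1 cycle/s for 180 s, with calcium rises flagged as agonism.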
TRHR PAM: qHTS for Small Molecule Agonists and Allosteric Enhancers of Human TRH Receptor: Primary Screen for Enhancers; Thyrotropin-releasing hormone receptor (Homo sapiens), P34981; TRHR cells, fluo-8 calcium fluorescence, EC20 TRH enhancement; enhancement, % at 2 µM; actives 0.66% (n = 360,000); in the data active = enhancement above about 30%
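TRHR-expressing cells loaded with fluo-8 calcium dye were read kinetically (ex 480/em 530) during compound addition, then stimulated with an EC20 of TRH (10 nM final). Enhancement of the Gq-mediated intracellular calcium response was scored.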
Hits are given with their value; . = inactive; / = not tested or not shown. This is a sample that favours compounds with a hit; in the whole collection about 4.7% have one here. Rule as the data show it, unless noted: active = activation above about 30%; inactive = the rest.

SMILES | D1 antag | TRHR ag | D1 potentiator | D1 ag | TRHR PAM
Cc1c(NC(=O)C(C)OC(=O)/C=C/c2ccc3c(c2)OCO3)c(=O)n(-c2ccccc2)n1C (stereo unspecified) | . | . | . | . | .
N#C/C(=N\O)c1nc2ccccc2s1 | . | . | . | . | 32
CCC(=O)N1CCc2cc(CNC(=O)c3cccc(N(C)C)c3)ccc21 | . | . | . | . | 35
Cc1cc(C)c2c(=O)n(CC(=O)Nc3ccc(Cl)cc3)sc2n1 | -39 | . | . | . | .
Cn1/c(=N/N=C/c2ccc([N+](=O)[O-])cc2)sc2ccccc21 | . | . | . | 30.4 | .
O=C(C1CC1)N1CCc2cc(Br)cc(S(=O)(=O)NCc3ccco3)c21 | -31 | . | . | . | .
Cc1c(Cl)cccc1NC(=O)CCS(=O)(=O)c1cccc2nsnc12 | . | . | . | . | .
Cc1cc(C)c(Cn2c3ccccc3c3cnn(CC(=O)NCc4ccc(Cl)cc4)c(=O)c32)c(C)c1 | . | . | . | . | .
COc1ccc(Cc2nnc(NC(=O)CSc3ccc(C)cc3)s2)cc1OC | . | . | . | 224 | .
Cc1ccc(S[C@@H](CCN2CC[C@H](C)CCC2=O)c2ccccc2)cc1 | . | . | . | . | .
CCn1c(SC(C)C(=O)NCC2CCCO2)nc2scc(-c3ccccc3)c2c1=O (stereo unspecified) | . | . | . | . | .
COc1ccc(OC)c(-n2c(-c3ccc(S(C)(=O)=O)cc3)cc(C=O)c2C)c1 | . | . | . | . | .
Cc1cc(Cl)c(OCCCNCc2ccccc2)c(Br)c1 | . | . | . | 31.8 | .
O=C1COc2ccc(-c3cc(-c4ccc(F)cc4)c4c(n3)-c3cc(Cl)ccc3OC4)cc2N1 | . | . | . | . | .
Cc1cccc(Nc2c3c(nc4ncnn24)CCC3)c1 | -30 | . | . | . | .
CCC(CC)C(=O)Nc1cccc(C(=O)N2CCOCC2)c1 | -31.8 | . | . | . | .
COc1ccc(C(C)=O)cc1COc1ccccc1[N+](=O)[O-] | . | . | . | . | .
COCCn1c(C)cc(C(=O)CSc2nc3ccccc3c(=O)n2Cc2ccco2)c1C | . | . | . | . | .
CCOc1ccccc1-c1noc(CSc2nnc(-c3ccccc3)n2-c2ccc(OC)cc2)n1 | . | . | . | . | .
CCOc1ccc(Nc2cc(C)nc3nncn23)cc1 | . | . | . | . | .
Cc1cc(C)cc(NC(=O)C2CCN(S(=O)(=O)c3c(C)n[nH]c3C)CC2)c1 | -76.6 | . | . | . | .
Cc1c(C(=O)N/N=C/c2cccs2)nc2ccccn12 | . | . | . | . | .
Cc1ccc(S(=O)(=O)N2CCN(C(=O)COC(=O)CCOc3ccccc3C)CC2)cc1 | -36.2 | . | . | . | .
O=C(Nc1ccc(F)c(F)c1)c1ccc(F)c(S(=O)(=O)N2CCOCC2)c1 | -32.9 | . | . | . | .
Cc1ccc(N2C(=O)CC(N3CCN(c4ccccn4)CC3)C2=O)cc1 (stereo unspecified) | . | . | . | . | .
SMILES | D1 antag | TRHR ag | D1 potentiator | D1 ag | TRHR PAM
Cc1nn(CCCC(=O)Nc2cccc(C(F)(F)F)c2)c(=O)c2nn(-c3ccccc3)c(C)c12 | . | . | . | . | .
COc1ccccc1N1CCN(CC(O)COc2ccc(Cl)c(C)c2)CC1 (stereo unspecified) | -31.2 | . | . | . | .
COc1ccccc1Nc1sc(C(=O)c2ccc(F)cc2)c(N)c1S(=O)(=O)c1ccc(C)cc1 | . | . | . | 31.9 | .
CN(c1cccc(NC(=O)c2ccc(Cl)c(S(=O)(=O)Nc3ccccc3)c2)c1)S(C)(=O)=O | -42 | . | . | . | .
CCc1ccc(Oc2c(C(F)(F)F)oc3c(CN4CCN(C)CC4)c(O)ccc3c2=O)cc1 | . | . | . | . | .
CCCc1nc2sc3ccccc3c(=O)c2c(=O)n1Cc1ccco1 | . | . | . | 80.2 | .
Cc1c(C(=O)N2CCOCC2)sc2ncn(CC(=O)N3CCC(C)CC3)c(=O)c12 | . | . | . | . | .
CCc1ccc(C(=O)CSC2=C(C#N)C(c3ccco3)C(C(C)=O)=C(C)N2)cc1 (stereo unspecified) | -34 | . | . | . | .
Cc1cc(C(=O)N2CCN(c3cc(Cl)ccc3C)CC2)c2c(C)nn(-c3ccccc3)c2n1 | . | . | . | . | .
CCOC(=O)c1ccc(NC(=S)N2CCSC2c2ccc(OC)cc2)cc1 (stereo unspecified) | . | . | . | 40 | .
COc1cc(NC(=O)CCNS(=O)(=O)c2ccc3c(c2)CCN3C(=O)C2CC2)cc(OC)c1 | . | . | . | . | 46
CC(=O)Nc1c(C)nn(-c2ccccc2)c1N1CCC(C(=O)NCc2cccc(F)c2)CC1 | . | . | . | . | .
COc1ccc(F)cc1COc1nc(C)nc2ccccc12 | . | . | . | . | .
CC(=O)Nc1ccc(N(C(=O)c2ccco2)C(C(=O)NC2CCCC2)c2ccc(N3CCOCC3)cc2)cc1 (stereo unspecified) | . | . | . | . | 35.2
Cn1nccc1C(=O)Nc1sc2c(c1C#N)CCCC2 | . | . | . | . | .
CCCCN(Cc1cc2cc(C)ccc2[nH]c1=O)C(=O)c1ccccn1 | . | . | . | . | 30.3
COCCNC(=O)C1CC2Cn3c(nc4cc5ccccc5cc43)C2N1C (stereo unspecified) | . | . | . | . | .
CC1CC(C)CN(S(=O)(=O)CCNC(=O)c2ccccc2)C1 (stereo unspecified) | . | . | . | . | .
Cc1nn(C(C)C(=O)NC2CCCCC2)c(=O)c2c1sc1ccccc12 (stereo unspecified) | -34 | . | . | . | .
CCc1ccc(-n2c(=O)c3cccnc3n2CC(=O)NCc2ccc(C)cc2)cc1 | . | . | . | . | .
Cc1ccc(NC(=O)Cn2c(O)c(N=NC(=O)c3cc([N+](=O)[O-])ccc3O)c3ccccc32)cc1 | -40 | . | . | . | .
CCOc1ccc(-c2nnc(SCC(=O)NCc3ccc(C)cc3)nc2-c2ccc(OCC)cc2)cc1 | . | . | . | . | .
COC(=O)c1sc2cc([N+](=O)[O-])cc(SCC(C)C)c2c1N | . | . | . | 91 | .
Cn1nc(C(F)(F)F)c(-c2cccc(C(F)(F)F)c2)c1NC(=O)Nc1ccc(F)cc1 | -30.7 | . | . | . | .
N=c1oc2ccccc2cc1C(=O)Nc1ccccc1 | . | . | . | . | .
Cc1cc(NS(=O)(=O)c2ccc(NC(=O)/C=C/c3ccc(Br)cc3)cc2)no1 | . | . | . | . | .
Cc1ccc(-n2c(SCC(=O)N3CCc4ccccc43)nc3c([nH]c4ccccc43)c2=O)cc1 | . | . | . | . | .
Cc1cc2c(=O)n(C)c(SCC(=O)Nc3ccccc3)nc2s1 | . | . | . | . | .
COC(=O)C1=NN(C(=O)c2ccc(Br)cc2)C(O)(C(C)(C)C)C1 (stereo unspecified) | . | . | . | 32 | .
